KCNQ2 block = KCNQ2 (rat) channel inhibition | O88943 | CHO-K1 KCNQ2, FluxOR thallium flux, 20 min; hits give low values | B-score at 10 µM | actives 1.1% (n = 310,000) | AID 2156;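 active = fluorescence ratio B-score at most minus 3 library SDs, with starting brightness B-score within 2 library SDs, cut at about -5.5 in these data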
Target sequence (O88943 whole entry, looked up): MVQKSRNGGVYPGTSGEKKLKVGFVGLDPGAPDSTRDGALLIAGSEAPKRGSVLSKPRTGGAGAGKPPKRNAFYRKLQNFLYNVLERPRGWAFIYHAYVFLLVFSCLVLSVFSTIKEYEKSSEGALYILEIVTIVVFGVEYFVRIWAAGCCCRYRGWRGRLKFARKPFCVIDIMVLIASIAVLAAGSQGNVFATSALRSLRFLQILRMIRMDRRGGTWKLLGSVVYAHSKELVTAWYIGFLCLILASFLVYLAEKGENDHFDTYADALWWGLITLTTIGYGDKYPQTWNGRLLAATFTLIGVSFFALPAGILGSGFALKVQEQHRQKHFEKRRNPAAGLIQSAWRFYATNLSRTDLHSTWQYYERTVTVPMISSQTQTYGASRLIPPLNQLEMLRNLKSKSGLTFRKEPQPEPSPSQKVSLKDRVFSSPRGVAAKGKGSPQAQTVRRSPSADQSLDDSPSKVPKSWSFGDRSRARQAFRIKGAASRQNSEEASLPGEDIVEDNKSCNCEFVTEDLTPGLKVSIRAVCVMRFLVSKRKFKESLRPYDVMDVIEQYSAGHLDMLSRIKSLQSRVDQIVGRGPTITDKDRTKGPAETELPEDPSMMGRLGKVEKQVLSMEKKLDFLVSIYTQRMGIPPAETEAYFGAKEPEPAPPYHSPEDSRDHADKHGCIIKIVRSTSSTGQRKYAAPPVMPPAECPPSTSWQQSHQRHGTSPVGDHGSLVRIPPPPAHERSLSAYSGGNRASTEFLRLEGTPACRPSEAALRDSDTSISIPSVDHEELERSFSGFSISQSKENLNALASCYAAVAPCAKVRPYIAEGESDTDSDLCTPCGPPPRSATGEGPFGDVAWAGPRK
KCNQ2 pot = enhances the rat KCNQ2 potassium channel; CHO-K1 KCNQ2, FluxOR thallium flux fluorescence; hits give high values; O88943; B-score at 10 µM; AID 2239; actives 0.54% (n = 310,000);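 active = fluorescence ratio B-score at least 3 SD of library B-scores, with initial fluorescence B-score within 3 of them, cut at about 5.3 in these data; same plate scores as AID 2156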;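 note: B-score of peak minus minimum over baseline fluorescence ratio after K+ and Tl+ stimulus; positive B-score means potentiation of KCNQ2 with more thallium influx and brighter signal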
* hit, by the source's call; i = inactive; . = not tested or not shown. This is a sample that favours compounds with a hit; in the whole collection about 1.6% have one here.

SMILES	KCNQ2 block	KCNQ2 pot
CC(C(=O)Nc1ccccc1Oc1ccccc1)c1ccccc1 (stereo not given)	i	8.9*
COc1ccc(-c2csc(NC(=O)c3ccccc3Br)c2C(=O)O)cc1	i	1.77
COc1ccc(C(=O)NN/C(C)=C/C(=O)C(F)(F)C(F)(F)C(F)(F)F)cc1	i	10*
CCc1ccc(-c2nc(CN3CCC(C(=O)NCCN(CC)c4ccccc4)CC3)c(C)o2)cc1	-6.52*	-6.52
O=C(c1ccc(Cl)c(S(=O)(=O)NCc2ccccc2)c1)N1CCN(c2ccccn2)CC1	-5.77*	-5.77
Cc1ccc(NC(=O)c2cccc(C(=O)Nc3ccc(C)c(C)c3)n2)cc1C	-6.41*	-6.41
Cc1ccc(C)c(S(=O)(=O)Nc2ccccc2C(=O)Nc2ccccc2N2CCOCC2)c1	-5.98*	-5.98
O=C(NCCN1CCCC1)c1ccc2c(=O)n(CCc3ccccc3)c(=O)[nH]c2c1	-6.03*	-6.03
C=C(C)c1cccc(C(C)(C)NC(=O)Nc2nncs2)c1	i	.
CCN(CC)S(=O)(=O)c1ccc(Cl)c(C(=O)OCC(=O)c2c(N)n(C)c(=O)n(C)c2=O)c1	i	1.45
CC(C)(C)n1nnnc1C(c1cccnc1)N(Cc1ccccc1)Cc1ccco1 (stereo not given)	i	.
COC(=O)c1ccccc1NC(=O)c1cc2sccc2n1C	-6.13*	-6.13
COc1ccc(CCNC(=O)CNC(=O)c2ccc(Br)o2)cc1OC	i	.
C=CC[C@H]1CC(C)=C[C@H](CC=C)N1C(=O)c1cc(COc2ccccc2SC)on1	-5.57*	-5.57
Cc1ccc(C)c(N2CCN(C(=O)Cc3ccc(NC4=NC5CS(=O)(=O)CC5S4)cc3)CC2)c1 (stereo not given)	i	.
CC1CC(C)CN(CCCNS(=O)(=O)c2ccc3c(c2)oc(=O)n3C)C1 (stereo not given)	i	0.36
O=C(NCCN1CCCOC1=O)C(=O)NCCN1CCCOC1=O	i	0.42
O=C(c1ccc(C(F)(F)F)cc1)C1CCCN(C(=O)CN2CCCC2=O)C1 (stereo not given)	i	0.37
Cc1cc(Cl)c(C(=O)Nc2cccc(C(F)(F)F)c2)c(C)n1	i	0.01
COc1ccc(NC(=O)N2CCC(CO)(CC3CCCCO3)CC2)c(OC)c1 (stereo not given)	i	.
COc1cccc(CN(Cc2ccco2)C(c2ccc(F)cc2)c2nnnn2C(C)(C)C)c1 (stereo not given)	-6.06*	-6.06
CC(C)c1nc2c(s1)CCc1onc(-c3cccc([N+](=O)[O-])c3)c1-2	i	.
CCN(CC)S(=O)(=O)c1cccc(NC(=O)COc2ccc(F)cc2Br)c1	-7.59*	-7.59
O=C(CC(Cc1ccccc1)c1ccco1)NC1CCCCC1 (stereo not given)	i	.
Cc1cc(=O)c2cc(Br)ccc2n1CC(=O)NCc1ccccc1	-8.29*	-8.29
SMILES	KCNQ2 block	KCNQ2 pot
Cc1ccc(C(=O)NNC(=O)c2ccc3ncccc3c2)cc1	i	0.55
O=C(CCCCCCCC(=O)c1ccccc1)c1ccccc1	-6.24*	-6.24
CC(C)C[C@H]1CN=C(Nc2ccccc2)N1CCCC1CCCCC1	-5.64*	-5.64
Cc1nc(NCCCO)c(C#N)c2c1COC(C)(C)C2	i	.
CCN(CC)S(=O)(=O)c1cc(NC(=O)COc2ccc(C#N)cc2OC)ccc1C	i	.
COc1ccc(C)cc1NC(=O)c1sc2ncn(CC(=O)N3CCCCC3)c(=O)c2c1C	i	.
COc1ccccc1CCNS(=O)(=O)CCNC(=O)c1ccc2c(c1)OCO2	i	0.7
Cc1ccc(S(=O)(=O)CCC(=O)OCC(=O)N(Cc2ccccc2)C(C)C)cc1	i	0.78
CC(C)Cn1c(N)c(C(=O)COC(=O)COc2cccc(C(F)(F)F)c2)c(=O)n(C)c1=O	i	0.64
COc1ccc(C(O)Cc2nccn2C)cc1 (stereo not given)	i	.
CCOc1ccc(N(C)Cc2cc(=O)oc3ccc(OCC)cc23)cc1	i	.
CCN=c1scc(-c2ccc(F)cc2)n1/N=C/c1ccccn1	i	0.94
Cn1c(N)c(C(=O)c2ccc(Cl)cc2)c(=O)n(C)c1=O	i	1.14
C=CCSc1nnc(NC(=O)c2cccc(S(=O)(=O)N(C)c3ccccc3)c2)s1	i	.
CN1CCN(NC(=O)c2cc(-c3ccc(Br)s3)nc3ccccc23)CC1	-5.69*	-5.69
COc1ccc(S(=O)(=O)N2CCCCCC2)cc1C(=O)N(C)Cc1cccs1	i	1.37
CC(C)CC1(C(=O)NCCc2c[nH]c3ccccc23)C=CCN1C(=O)c1ccccc1 (stereo not given)	-6.39*	-6.39
O=C(c1ccc(-c2cccc(C(F)(F)F)c2)o1)N1CCCCCCC1	-6.19*	-6.19
CN(CCOc1ccc(Cl)cc1)C(=O)c1cc(-c2ccco2)nc2ccccc12	-13.2*	-13.2
COc1cc(NS(=O)(=O)c2ccc(NC(=S)Nc3ccccc3)cc2)nc(OC)n1	i	.
N/C(=N\OC(=O)CC1CCCCC1)c1ccc(Br)cc1	i	.
Cc1cccc(NC(=O)CCN2CCCC(C)C2)c1 (stereo not given)	i	0.03
O=C(CN1CCCCCC1)Nc1ccc(Oc2ccccc2)cc1	i	9.03*
O=c1nc2n(c3ccc([N+](=O)[O-])cc13)CCCCC2	i	.
COc1ccc(/C=N/Nc2nc(C)cc(-c3ccccc3)n2)c(OC)c1	i	1.78
SMILES	KCNQ2 block	KCNQ2 pot
O=C(Nc1ccc2c(c1)CCC2)c1cccc(F)c1	i	7.35*
O=C(O)c1cc(Cl)c(Cl)cc1C(=O)NCc1ccco1	i	.
COc1ccc(C)cc1N(CC(=O)NCCSCc1cccc(Cl)c1)S(C)(=O)=O	i	1
CCCCOC(=O)CSC1=C(C#N)C(c2ccccc2OCC)C(C#N)C(=O)N1 (stereo not given)	i	7.13*
Cc1ccc(NC(=O)C2Cc3ccccc3CN2C(=O)c2ccccc2)cc1Cl (stereo not given)	-6.08*	-6.08
Cc1ccccc1C(=O)NCCCNC(=O)c1cnccn1	i	.
CC12CCC(=O)N1C(C(=O)Nc1nc3ccc(Cl)cc3s1)CS2 (stereo not given)	-6.01*	-6.01
CCCCCC(=O)O[C@]1(C(C)=O)CC[C@H]2[C@@H]3CCC4=CC(=O)CC[C@]4(C)[C@H]3CC[C@@]21C	-7.16*	-7.16
O=C(NCCCn1ccnc1)/C(=C\c1ccc(Br)cc1)NC(=O)c1ccccc1F	i	.
COc1ccccc1CNC(=O)COC(=O)CSc1ccc(Cl)cc1	i	.
Cc1ccc(CNCCCSc2nc(C)cc(C)n2)cc1	i	.
CC1CCCC(C)N1C(=O)COC(=O)C1CCN(S(=O)(=O)c2ccc3c(c2)OCCO3)CC1 (stereo not given)	i	.
CC1(C)C2CCC1(C)C(OC(=O)C[n+]1ccccc1)C2 (stereo not given)	i	.
Cc1ccc(SCCNC(=S)Nc2ccccc2)cc1	i	.
Cc1onc(-c2ccccc2)c1C(=O)OCC(=O)N(CC(C)C)c1c(N)n(Cc2ccccc2)c(=O)[nH]c1=O	i	.
O=C(NCCC1CCCCN1S(=O)(=O)c1ccccc1)C(=O)Nc1ccc(F)cc1F (stereo not given)	i	.
O=[N+]([O-])c1cccnc1S(=O)(=O)c1ccccc1	i	.
COc1ccc(N2C(=O)CSC23C(=O)N2c4c(cccc43)C(C)=CC2(C)C)cc1 (stereo not given)	-6.18*	-6.18

Screening data (PubChem)
